Assay results from PubChem BioAssay.
Activity calls are given as the source filed them. Unless noted, how the calls were made is not given here.

How the values were obtained:
[1] = resazurin metabolic signal in HepG2 cells – cell-based, resazurin fluorescence, 24 h, PK04 Diversity Set, profiling panel (AID 1172); conditions: HepG2 viability, higher = more signal
[2] = budding yeast growth changes without added modifier – OD600, strain BY4716, 24 h, basal condition, primary screen (AID 1173); conditions: S. cerevisiae BY4716 growth, OD600, 24 h; higher = more signal, called active from +8 up or from −8 down
[3] = viability profiling in MM1S myeloma cells – cell-based, resazurin fluorescence, basal, 24 h, PK04 Diversity Set, profiling panel (AID 1174); conditions: higher = more signal, called active from +8 up or from −8 down;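 further: MM1S multiple myeloma cell line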
[4] = molecular target: Dihydroorotate dehydrogenase (quinone), mitochondrial (Plasmodium falciparum (isolate 3D7)) (UniProt Q08210); experiment: inhibition of P. falciparum DHODH – biochemical, C-terminal His tag, absorbance 600 nm, primary screen (AID 1175); conditions: PfDHODH enzyme, DCIP absorbance 600 nm; higher = more signal, called active from +8 up or from −8 down;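 further: recombinant parasite enzyme with a five histidine tag at its C terminus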
[5] = inhibition of PAO1 biofilm formation – strain PAO1, LB-PBS medium, absorbance 600 nm, primary screen (AID 1176); conditions: P. aeruginosa PAO1 growth/biofilm, A600, 12 h; higher = more signal
[6] = growth modulation of vineyard yeast isolate – strain RM11-1a, OD600, basal, 24 h, primary screen (AID 1177);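 further: cultures grown under basal conditions with no added stressor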; conditions: S. cerevisiae RM11-1a growth, OD600, 24 h; higher = more signal, called active from +8 up or from −8 down
[7] = growth of efflux-deficient E. coli DRC39 – strain DRC39, OD650, 24 h, E. coli filamentation inducers, primary screen (AID 1178);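 further: growth measured as culture turbidity by optical density at 650 nm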; conditions: E. coli DRC39 acrAB, higher = more signal, called active from +8 up or from −8 down
[8] = growth of efflux-deficient E. coli DRC39 – strain DRC39, OD650, 48 h, E. coli filamentation inducers, primary screen (AID 1179);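 further: screen aims at cell division blockers that make cells filament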; conditions: E. coli DRC39 delta-acrAB growth, higher = more signal, called active from +8 up or from −8 down
[9] = viability profiling in RPMI8226 myeloma cells – cell-based, resazurin fluorescence, basal, 24 h, PK04 Diversity Set, profiling panel (AID 1180); conditions: higher = more signal;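 further: RPMI8826 multiple myeloma cell line at 5000 cells per well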
[10] = molecular target: E3 ubiquitin-protein ligase XIAP (Homo sapiens) (UniProt P98170); experiment: small molecules binding XIAP protein – biophysical, small-molecule microarray, fluorescence 635 nm, primary screen (AID 1181); conditions: higher = more signal;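 further: score merges 667 nm emission and signal to noise over triplicate slides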
[11] = tested on: XIP peptide (Xip251-270) binding; experiment: XIP fragment 251-270 binding compounds – biochemical, small-molecule microarray, fluorescence 635/667 nm, 0.1 µg/mL protein, primary screen (AID 1182); conditions: fluorescent protein binding, 635 nm, higher = more signal, called active from +8 up or from −8 down
XIP peptide (Xip251-270) = experiment: compounds binding XIP fragment 251-270 – biochemical, small-molecule microarray, fluorescence 635/667 nm, 0.5 µg/mL protein, primary screen (AID 1183); conditions: fluorescence 635 nm, higher = more signal
[12] = blood-stage malaria parasite viability loss – strain 3D7, DAPI fluorescence, 100 nL, primary screen (AID 1184);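 further: parasites grown inside human red blood cells in medium with human serum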; conditions: P. falciparum 3D7 growth, 3 d, higher = more signal
[13] = molecular target: Homeobox protein Hox-A13 (Mus musculus) (UniProt Q62424); experiment: disruptors of Hoxa13 oligonucleotide interaction – biochemical, fluorescence polarization, labeled oligonucleotide, primary screen (AID 1185); conditions: Hoxa13:DNA binding, 15 min, higher = more signal, called active from +8 up or from −8 down
[14] = blockers of DNA damage checkpoint Chk1 activation – imaging, HeLa, hydroxyurea, phospho-Chk1 antibody, percent positive cells, primary screen (AID 1186); conditions: hydroxyurea-induced phospho-Chk1 immunofluorescence imaging, higher = more signal
[15] = blockers of DNA damage checkpoint Chk1 activation – imaging, HeLa, hydroxyurea, phospho-Chk1 nuclear intensity, primary screen (AID 1187); conditions: hydroxyurea-induced phospho-Chk1 immunofluorescence imaging, higher = more signal

Chain of E3 ubiquitin-protein ligase XIAP (Homo sapiens) (P98170 whole entry, looked up, the tested form may be a part): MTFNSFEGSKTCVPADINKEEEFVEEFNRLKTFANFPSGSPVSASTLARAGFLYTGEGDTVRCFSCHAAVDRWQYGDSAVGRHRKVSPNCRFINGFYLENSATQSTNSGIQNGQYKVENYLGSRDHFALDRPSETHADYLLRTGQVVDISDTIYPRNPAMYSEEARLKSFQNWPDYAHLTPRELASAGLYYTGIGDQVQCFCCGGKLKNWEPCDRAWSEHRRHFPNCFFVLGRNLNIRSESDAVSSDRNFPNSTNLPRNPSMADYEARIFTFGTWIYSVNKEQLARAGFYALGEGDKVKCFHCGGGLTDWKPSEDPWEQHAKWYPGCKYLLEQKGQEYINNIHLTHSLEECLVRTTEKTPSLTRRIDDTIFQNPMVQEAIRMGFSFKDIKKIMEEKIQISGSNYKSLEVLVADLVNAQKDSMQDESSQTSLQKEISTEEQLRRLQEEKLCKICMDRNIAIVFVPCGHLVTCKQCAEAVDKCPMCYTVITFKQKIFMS
Chain of Homeobox protein Hox-A13 (Mus musculus) (Q62424 whole entry, looked up): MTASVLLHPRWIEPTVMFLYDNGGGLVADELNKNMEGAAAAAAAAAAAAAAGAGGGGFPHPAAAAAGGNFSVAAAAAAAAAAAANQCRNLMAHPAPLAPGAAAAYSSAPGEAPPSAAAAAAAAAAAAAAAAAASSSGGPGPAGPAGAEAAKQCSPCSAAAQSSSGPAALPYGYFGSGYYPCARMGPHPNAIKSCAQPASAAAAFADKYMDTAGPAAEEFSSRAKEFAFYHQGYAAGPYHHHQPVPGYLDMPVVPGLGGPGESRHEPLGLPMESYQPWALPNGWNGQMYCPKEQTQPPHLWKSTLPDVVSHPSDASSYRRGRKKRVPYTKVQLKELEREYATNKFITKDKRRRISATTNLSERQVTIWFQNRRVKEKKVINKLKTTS
Chain of Dihydroorotate dehydrogenase (quinone), mitochondrial (Plasmodium falciparum (isolate 3D7)) (Q08210 whole entry, looked up): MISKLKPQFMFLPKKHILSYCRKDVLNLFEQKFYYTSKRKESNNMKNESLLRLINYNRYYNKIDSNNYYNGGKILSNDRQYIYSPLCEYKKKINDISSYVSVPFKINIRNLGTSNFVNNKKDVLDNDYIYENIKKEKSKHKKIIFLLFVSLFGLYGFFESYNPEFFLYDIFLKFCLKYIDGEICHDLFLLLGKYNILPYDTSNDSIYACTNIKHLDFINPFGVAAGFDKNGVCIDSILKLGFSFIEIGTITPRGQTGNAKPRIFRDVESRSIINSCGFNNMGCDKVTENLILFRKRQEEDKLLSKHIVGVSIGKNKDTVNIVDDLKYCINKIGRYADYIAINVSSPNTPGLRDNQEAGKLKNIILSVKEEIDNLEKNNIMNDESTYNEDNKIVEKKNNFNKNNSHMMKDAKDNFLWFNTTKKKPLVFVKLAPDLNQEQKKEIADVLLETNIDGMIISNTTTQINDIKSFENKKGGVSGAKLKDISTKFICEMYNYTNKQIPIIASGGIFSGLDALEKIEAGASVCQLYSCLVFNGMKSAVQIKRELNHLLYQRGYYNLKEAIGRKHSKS

Row | SMILES | z-score [1] | z-score [2] | z-score [3] | composite z-score [4] | z-score [5] | z-score [6] | z-score [7] | z-score [8] | z-score [9] | composite z-score [10] | composite z-score [11] | composite z-score (XIP peptide (Xip251-270)) | z-score [12] | z-score [13] | z-score [14] | z-score [15]
1 | COCCOC(=O)N1C(=O)[C@@]2(c3cc(C#CCCO)ccc31)[C@H](c1ccc(O)cc1)N1[C@H](c3ccccc3)[C@H](c3ccccc3)OC(=O)[C@H]1[C@@H]2C(=O)N1CCN(c2ncccn2)CC1 | 1.36 | 0.467 (inactive) | -0.0402 (inactive) | -0.235 (inactive) | 0.541 (inactive) | 0.035 (inactive) | -0.235 (inactive) | -0.62 (inactive) | 0.783 | 0.17 | 0.729 (inactive) | 0.831 | -1.13 | -2.37 (inactive) | -0.264 (inactive) | -0.0303 (inactive)
2 | CCN(CC)c1ccc(N2CC=CC34O[C@@H]5/C=C\CCC(C)OC(=O)C5[C@H]3C(=O)N(CCCCCO)[C@@H]4C2=O)cc1 (some centres undefined) | 0.18 | -0.596 (inactive) | 0.603 (inactive) | 0.513 (inactive) | -0.469 (inactive) | -0.147 (inactive) | 0.95 (inactive) | 1.1 (inactive) | 0.802 | -0.161 | -0.474 (inactive) | 0.102 | -0.0194 | -5.39 (inactive) | 0.489 (inactive) | 0.673 (inactive)
3 | O=C1[C@H]2C=C(I)[C@H](C[C@@H]2OCCCCO)[C@@]12CO2 | 0.187 | -1.19 (inactive) | -0.536 (inactive) | -0.543 (inactive) | 0.13 (inactive) | -0.192 (inactive) | -0.682 (inactive) | -0.405 (inactive) | -0.304 | -0.0448 | -0.294 (inactive) | -0.425 | 1.1 | -1.94 (inactive) | 0.239 (inactive) | -0.203 (inactive)
4 | COCCCNC(=O)[C@@]1(Cc2ccccc2)N=C(c2ccc(OCCCO)cc2)O[C@H]1c1ccccc1CN=[N+]=[N-] | -0.708 | -0.176 (inactive) | -0.78 (inactive) | -0.453 (inactive) | 0.95 (inactive) | 0.499 (inactive) | 0.0347 (inactive) | 0.134 (inactive) | -1.22 | 0.0607 | 0.596 (inactive) | 0.801 | -2.62 | -3.07 (inactive) | 0.0048 (inactive) | -0.194 (inactive)
5 | C=CCC(OC(C)=O)[C@@H]1[C@@H](N(Cc2ccc(-c3cccc(C(F)(F)F)c3)o2)C(=O)c2cccc3ccccc23)c2cc(OCCCO)ccc2N1C(=O)Cc1ccc2ccccc2c1 (some centres undefined) | -0.496 | -0.721 (inactive) | -0.291 (inactive) | 0.22 (inactive) | -0.935 (inactive) | -0.0974 (inactive) | 0.525 (inactive) | 0.235 (inactive) | -0.638 | -0.242 | -0.16 (inactive) | 0.0499 | -1.78 | -3.09 (inactive) | 0.233 (inactive) | 0.504 (inactive)
6 | C=CC[C@]1(C(=O)N2CCOCC2)N=C(c2ccc(OCCCO)cc2)O[C@H]1c1ccccc1N=[N+]=[N-] | 0.101 | -1.01 (inactive) | -0.454 (inactive) | 0.846 (inactive) | -0.167 (inactive) | 0.275 (inactive) | 1.31 (inactive) | 0.844 (inactive) | -0.266 | 0.179 | 0.821 (inactive) | 0.75 | -1.92 | -4.01 (inactive) | -0.528 (inactive) | -0.67 (inactive)
7 | Cc1ccc(S[C@]2(C(=O)O)CC(=O)N(Cc3ccccc3C(F)(F)F)[C@@H]2c2ccc(CO)cc2I)cc1 | 0.484 | -5.47 (inactive) | -2.29 (inactive) | -0.358 (inactive) | 0.304 (inactive) | -1.22 (inactive) | 0.0985 (inactive) | -0.367 (inactive) | -1.78 | -0.0076 | 0.397 (inactive) | 0.773 | 0.182 | -2.74 (inactive) | -0.157 (inactive) | 0.408 (inactive)
8 | CC(C)C(=C=CC[C@H](O)c1ccc(CO)o1)CCO | -0.0202 | -1.56 (inactive) | -0.159 (inactive) | -2.12 (inactive) | 0.0356 (inactive) | -0.132 (inactive) | -0.706 (inactive) | -0.741 (inactive) | 0.152 | 0.102 | 0.352 (inactive) | 0.792 | 1.27 | -4.02 (inactive) | -0.301 (inactive) | -0.0779 (inactive)
9 | COC(=O)c1c(CC[C@@H](CO)NC(=O)NCCc2c[nH]c3ccccc23)oc(C(=O)Cc2ccccc2)c1C(=O)OC | 1.35 | -1.46 (inactive) | 1.31 (inactive) | -2.63 (inactive) | -0.771 (inactive) | -0.731 (inactive) | 1.04 (inactive) | 0.733 (inactive) | 0.861 | -0.406 | 1.4 (inactive) | 0.713 | -0.0066 | -6.54 (inactive) | -0.216 (inactive) | -0.098 (inactive)
